Source: PubChem
Wnt act: Wnt/beta-catenin pathway activators, primary screen, cell-based, plate reader, single point. Wnt/beta-catenin reporter cell assay, activator. activation, % at 9.35 µM. 300,000 tested, 1.2% active. AID 743398, 2014; in the data active = activation above about 30%, passing the limit was not always enough; inconclusive = no clear call, values can overlap the other calls
Vif inh: HIV Vif self-association inhibitors, primary screen, imaging, HEK293T, single point. HEK293T cells, Vif self-association by quenched fluorescence, 24 h. 340,000 tested, 0.35% active. inhibition, % at 7.49 µM. AID 602346, 2012; in the data active = inhibition above about 50%, passing the limit was not always enough; inconclusive = no clear call, values can overlap the other calls; inactive = below about 31%
MITF act: activators of MITF-driven TRPM1 promoter reporter, primary screen, cell-based, SK-MEL-5, luciferase, single point | AID 588334, 2011 | SK-MEL-5 TRPM1-promoter luciferase, 24 h; % of positive control, neutral wells = 0 | 300,000 tested, 0.75% active | activation, % at 12.5 µM;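 active = mean activation of at least 80% with every replicate also reaching 80%; inconclusive = mean reaches 80% but some replicate falls short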
esBAF inh: Bmi1 luciferase reporter increase in mESCs, primary screen, esBAF inhibitor project, mouse ES cells, Bmi1 luciferase knock-in, single point. reporter increase, % at 12.5 µM. AID 602393, 2012. 24 h; 100% = twice the neutral-well signal. 350,000 tested, 2% active; in the data active = activation above about 40%; inconclusive = no clear call, values can overlap the other calls;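 also: a rise in the Bmi1 reporter signal indicates esBAF inhibition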
N-glyco inh: increase of ERlucT glycosylation luciferase signal, primary screen, N-linked glycosylation inhibitor project, D54 ERlucT cells, luminescence, set 2 | D54 ERlucT glycosylation luciferase reporter, 24 h; percent of 100 nM tunicamycin response | reporter increase, % at 12.5 µM | 360,000 tested, 0.23% active;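 active = mean luciferase reporter signal, scaled so untreated is 0 and the glycosylation-blocking control 100, at or above a set limit in every replicate; inconclusive = mean reaches the limit but not every replicate does; inactive = mean below the limit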;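 also: luciferase carries N-glycosylation sites so blocking glycosylation raises the light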
PvdQ acylase: P. aeruginosa PvdQ acylase inhibitors, primary screen, biochemical, fluorescence, plate reader and imaging, single point | PvdQ acylase [Pseudomonas aeruginosa LESB58] | purified PvdQ acylase | inhibition, % at 10 µM | 340,000 tested, 0.063% active; in the data active = inhibition above about 30%, passing the limit was not always enough; inconclusive = no clear call, values can overlap the other calls
Each line names hits and unclear results; the compound was inactive in the other large screens. Most compounds without a hit are left out; they make up all but 2.9% or so of the library.

COc1ccccc1-c1coc2cc(OC(=O)N3CCOCC3)ccc2c1=O	none (no result: MITF act, PvdQ acylase)
COc1ccccc1C(=O)Nc1ccc(C(=O)O)cc1	none (no result: Wnt act, MITF act)
Cc1ccc(-c2cn3nc(-c4ccccc4)c(-c4ccccc4)nc3n2)cc1	none (no result: MITF act, esBAF inh, PvdQ acylase)
COCCNC(=O)C[C@H]1C[C@@H]2c3cc(NC(=O)NC4CCCCC4)ccc3O[C@@H]2[C@@H](CO)O1	none (no result: Wnt act, Vif inh, MITF act, N-glyco inh, PvdQ acylase)
CCOC(=O)N1CCc2cc(OC)c(OC)c3c2c1cc1cc(OC)c(OC)cc13	N-glyco inh 26 (no result: MITF act, esBAF inh)
N/C(=N\OC(=O)c1ccc(Br)o1)c1cccnc1	none (no result: esBAF inh)
Oc1c(C=Nc2ccccc2)sc2ccccc12	none (no result: esBAF inh)
C[C@@H]1CN([C@H](C)CO)C(=O)c2cccc(NC(=O)c3cnccn3)c2O[C@H]1CN(C)S(=O)(=O)c1cccs1	none (no result: Wnt act, Vif inh, MITF act, N-glyco inh, PvdQ acylase)
Cc1nc(N)sc1N=Nc1ccccc1C(F)(F)F	MITF act 159, esBAF inh inconclusive
Oc1ccccc1C=NNc1nc2ccccc2s1	esBAF inh 50.9
Cc1noc(C)c1S(=O)(=O)Nc1ccc2c(c1)C(=O)N([C@H](C)CO)C[C@H](C)[C@H](CN(C)CC1CCCCC1)O2	none (no result: Wnt act, Vif inh, MITF act, N-glyco inh, PvdQ acylase)
Cc1cccc2sc(NC(=O)C3CCCO3)nc12 (stereo unspecified)	esBAF inh 74.1 (no result: Wnt act)
C[C@@H]1CCCCO[C@H](CN(C)CC2CC2)[C@H](C)CN([C@@H](C)CO)C(=O)c2cc(NS(=O)(=O)c3ccccc3)ccc2O1	none (no result: Wnt act, Vif inh, MITF act, N-glyco inh, PvdQ acylase)
CC(=O)Nc1ccc(/C=N/Nc2nc3ccccc3s2)cc1	Wnt act 57.4
Cc1cccc(S(=O)(=O)N2C[C@H]3[C@@H](c4ccccc42)[C@H](CO)N3C(=O)c2ccccc2)c1	none (no result: Wnt act, Vif inh, MITF act, N-glyco inh, PvdQ acylase)
CC1=C(/C=C/C(C)=C/C=C/C(C)=C/C(=O)O)C(C)(C)CCC1	Vif inh 65
Cc1ccc2cc(NC(=O)c3ccccc3C)ccc2n1	MITF act 99.9, esBAF inh inconclusive
Cc1cc(C)n(-c2nnc3c4ccccc4n(C)c3n2)n1	Wnt act 48 (no result: MITF act, esBAF inh)
Cc1ccc(OCc2ccccc2C)c([N+](=O)[O-])n1	none
O=C(N[C@@H]1CC[C@H](CC(=O)N2CCOCC2)O[C@@H]1CO)c1cccc(F)c1	none (no result: Wnt act, Vif inh, MITF act, N-glyco inh, PvdQ acylase)
COCC(=O)Nc1ccc2c(c1)OC[C@@H](C)N(Cc1ccccc1F)C[C@H](C)[C@H](OC)CN(C)C2=O	none (no result: Wnt act, Vif inh, MITF act, N-glyco inh, PvdQ acylase)
CCCCc1nc2cc(C(=O)N3CCCC(OCCC)C3)ccc2o1 (stereo unspecified)	MITF act inconclusive, esBAF inh 64
COc1ccc(C(=O)OCC(=O)c2c[nH]c3ccccc23)c(OC)c1	Wnt act 36, esBAF inh 75
O=C(C[C@@H]1C=C[C@H](NC(=O)Nc2cc(F)ccc2F)[C@H](CO)O1)NCc1ccccn1	none (no result: Wnt act, Vif inh, MITF act, N-glyco inh, PvdQ acylase)
O=C(/C=C/c1ccc([N+](=O)[O-])cc1)c1ccco1	none
COCC(=O)Nc1ccc2c(c1)C(=O)N(C)C[C@H](OC)[C@@H](C)CN(CC1CC1)[C@H](C)CO2	none (no result: Wnt act, Vif inh, MITF act, N-glyco inh, PvdQ acylase)
C/C(=N\OC(=O)c1cccc(C)c1)c1sc(-c2ccccc2)nc1C	none (no result: Wnt act)
CCOC(=O)c1cc(-c2ccccc2)nn1Cc1cc(CC)no1	esBAF inh 61
Cc1noc(C)c1S(=O)(=O)Nc1ccc2c(c1)CC(=O)N([C@H](C)CO)C[C@@H](C)[C@H](CN(C)Cc1ccc(C(F)(F)F)cc1)O2	none (no result: Wnt act, Vif inh, MITF act, N-glyco inh, PvdQ acylase)
O=C(COc1ccc2ccccc2c1Br)Nc1cccnc1	MITF act 114
Cc1ccc2c(c1)[C@H]1[C@H](CO2)[C@H](c2ccccc2)[C@]2(C)C(=O)Nc3ccc(F)cc3C(=O)N12	none
CC(Cc1ccccc1)NC(=O)c1cc2ccccc2o1 (stereo unspecified)	esBAF inh 82
C[C@H]1CCCCO[C@H](CN(C)C(=O)Nc2ccc(C(F)(F)F)cc2)[C@@H](C)CN([C@@H](C)CO)C(=O)c2cc(NC(=O)Nc3ccccc3)ccc2O1	none (no result: Wnt act, Vif inh, MITF act, N-glyco inh, PvdQ acylase)
O=C(NCc1ccccc1)c1cc(C2CCCN(S(=O)(=O)c3cccc4cccnc34)C2)on1 (stereo unspecified)	none (no result: MITF act, PvdQ acylase)
Clc1ccc2c(c1)[C@H]1OCC[C@H]1[C@@H](c1ccco1)N2	esBAF inh 48
COc1cccc(C(=O)Nc2cccc3ccccc23)c1OC	none (no result: MITF act)
COC(=O)Cc1ccc(NC(=O)c2ccccc2Br)cc1	none (no result: esBAF inh)
O=C(/C=C/c1ccc(OC(F)F)cc1)Nc1cccc(S(=O)(=O)NC2=NCCCCC2)c1	esBAF inh 53.6
C[C@H]1CN([C@@H](C)CO)C(=O)Cc2cc(NC(=O)C3CC3)ccc2O[C@@H]1CN(C)C(=O)Nc1ccccc1	none (no result: Wnt act, Vif inh, MITF act, N-glyco inh, PvdQ acylase)
Oc1[nH]c(=S)sc1/C=C1\C(c2ccccc2)=Nc2ccccc21	Vif inh 69 (no result: esBAF inh)
O=C(c1ccccn1)N1CC[C@H]2[C@H](CO)Nc3ccc(-c4ccccc4)cc3[C@H]21	none (no result: Wnt act, Vif inh, MITF act, N-glyco inh, PvdQ acylase)
CO[C@H]1CC[C@@H]2CCN(C)C(=O)C[C@@H](c3ccccc3)CN(C)C(=O)c3cccc(C#N)c3OC[C@@H]1O2	none (no result: Wnt act, Vif inh, MITF act, N-glyco inh, PvdQ acylase)
CCOc1ccc(NC(=O)c2ccc(NC(=O)c3ccccc3Br)cc2)cc1	none
Cc1ccc(-c2nnc(SCc3ccccc3F)o2)cc1	MITF act 99 (no result: esBAF inh)
COCc1cn(CC[C@H]2CC[C@H](NC(=O)Nc3ccc(OC)cc3)[C@H](CO)O2)nn1	none (no result: Wnt act, Vif inh, MITF act, N-glyco inh, PvdQ acylase)
Cc1cccc([C@@H]2[C@@H]3C(=O)N(Cc4ccccc4)C(=O)[C@@H]3[C@]3(Cc4ccccc4)C(=O)N(c4cccc(F)c4)C(=O)N23)c1	N-glyco inh 34 (no result: Vif inh)
C/C=C/c1cnc2c(c1)C(=O)N([C@H](C)CO)C[C@H](C)[C@H](CN(C)C(=O)Nc1ccc(C(F)(F)F)cc1)O2	none (no result: Wnt act, Vif inh, MITF act, N-glyco inh, PvdQ acylase)
Cc1c(C=O)c2cc(OCc3ccccc3)ccc2n1C	esBAF inh 70 (no result: MITF act)
C=C(C)c1sc(-c2ccc(Cl)cc2)nc1C	esBAF inh 49.5
CSc1ncccc1C(=O)NC(C)CCc1ccccc1 (stereo unspecified)	none
CCC(c1nc2ccccc2[nH]1)N(C(=O)Cc1cc(OC)cc(OC)c1)c1ccc(N2CCOCC2)cc1 (stereo unspecified)	none (no result: Vif inh, MITF act, PvdQ acylase)
CNS(=O)(=O)c1cccc(C(=O)Nc2cccnc2)c1	Vif inh 51 (no result: Wnt act, MITF act)
Cc1c(C(=O)Nc2ccccc2)csc1-c1ccccc1	Wnt act 59, MITF act 107 (no result: esBAF inh)
OC[C@H]1OC(Nc2ccc(N=Nc3ccccc3)cc2)[C@@H](O)[C@@H](O)[C@@H]1O (stereo partly specified)	none (no result: MITF act, esBAF inh)
CCc1ccc(CNc2ccc3c(c2)ncn3CC)cc1	MITF act 91, esBAF inh 75
O=C(CSc1ccc(-c2nc3ccccc3[nH]2)cn1)Nc1ccc(S(=O)(=O)N2CCCC2)cc1	Wnt act 41 (no result: esBAF inh)
N#C[C@@H]1[C@@H](c2ccc(C3=CCCC3)cc2)[C@@H](CO)N1C(=O)NC1CCCC1	none (no result: Wnt act, Vif inh, MITF act, N-glyco inh, PvdQ acylase)
O=C(c1cccc(F)c1)N1CC[C@@H]2[C@H](CO)Nc3ccc(C#Cc4ccc(F)cc4)cc3[C@@H]21	none (no result: Wnt act, Vif inh, MITF act, N-glyco inh, PvdQ acylase)
C[C@@H]1CN([C@@H](C)CO)C(=O)Cc2cc(NC(=O)c3ccncc3)ccc2O[C@H]1CN(C)Cc1ccc2c(c1)OCO2	none (no result: Wnt act, Vif inh, MITF act, N-glyco inh, PvdQ acylase)
O=C(c1ccc(-c2cccc(C(F)(F)F)c2)o1)N1CCOCC1	esBAF inh 71
